Among the data in PubChem BioAssay AID435005 (Broad Institute, 2010) are protection from apoptosis values, retold here.

Hit rate of the full screen: of about 300,000 compounds, about 2,400 (0.8%) were called active. The sample holds actives, similar compounds and a random draw of the others, so the mix is not that of the screen. Values without a mark were called inactive.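 The calls were made as follows: active = Every replicate reaches about 75%, or at least half do and their mean reaches it too (limit read from the data); inconclusive = At least half of replicates reach the limit but their mean does not; inactive = Under half of replicates reach the limit.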

The assay can be described thus: inhibitors of cytokine-induced beta cell apoptosis, primary screen, luminescence (AID 435005).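 Also: 0% = cytokine-treated negative control wells and 100% = positive control rescue; higher means more ATP so stronger rescue from cytokine killing.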 The settings on record: INS-1E cytokine-induced death, ATP luminescence, 48 h; active compounds read high; percent of positive-control rescue, neutral wells zero; concentration not given here.
Regarding `COc1ccc(S(=O)(=O)N(C)C[C@H]2Oc3c(NC(=O)Nc4ccc5c(c4)OCO5)cccc3C(=O)N([C@H](C)CO)C[C@@H]2C)cc1`, the protection from apoptosis is 2.68%.
Regarding `CC(=O)N1CCCc2cc(S(=O)(=O)N3CCCC(C(=O)N4CCN(c5cccc(Cl)c5)CC4)C3)ccc21` (stereo not drawn), the protection from apoptosis was 89.9% (active).
On to `CC(C)NC(=O)Nc1cccc2c1O[C@H](CN(C)S(=O)(=O)c1cccs1)[C@@H](C)CN([C@H](C)CO)C2=O`, for which the protection from apoptosis was -19%.
As for `O=C(CN1C(=O)NC2(CCCC2)C1=O)Nc1cc(C(F)(F)F)ccc1N1CCOCC1`, the figure is 1.66%; as for `CC(=O)NC(=S)Nc1ccc(NC(=O)c2cccnc2)cc1`, -1.43%; as for `CC(C)(C)OC(=O)C[C@@H]1C/C=C\C[C@@H](CC(=O)N[C@H](CO)Cc2ccccc2)C(=O)NC[C@@H](c2ccccc2)OC1=O`, 6.98%.
Regarding `O=C(CN1C(=O)NC2(CCCCCC2)C1=O)NCc1ccc(F)cc1`, the protection from apoptosis is -3.82%.
Take `CCCCCCSc1ccc([C@@H]2[C@H]3C(=O)N(CC)C(=O)[C@H]3[C@]3(C(=O)OC)CCCCN23)cc1`: the protection from apoptosis is 2.19%.
As for `COC(=O)C1=C(C)NC(=S)NC1c1ccc(OCC(=O)N2CC(C)OC(C)C2)c(OC)c1` (stereo not drawn), the protection from apoptosis was 0.55%.
Turning to `Nc1nonc1-n1nnc(C(=O)N/N=C/c2ccccc2O)c1CN1CCCC1`, the protection from apoptosis was 77.1% (active).
As for `COc1ccc(C2(c3ccc(OC)cc3)NC(=O)N(CC(=O)Nc3cc(C)on3)C2=O)cc1`, the figure is -3.35%; as for `Cc1ccc(S(=O)(=O)NC(=O)Nc2nc(-c3ccc(F)c(F)c3)cs2)cc1`, -25.4%; as for `O=C(Cc1ccc2c(c1)CCCC2)Nc1ccccc1Cl`, 9.68%.
On to `C/C(=N\NC(=O)c1ccccc1C)c1ccc(N2CCOCC2)cc1`, for which the protection from apoptosis was -16.8%.
Consider `CCN(CC)c1ccc(/C=N/Nc2nc(C)cc(C)n2)c(O)c1`, for which the protection from apoptosis was 81.7% (active).
With `Cc1ccc(/C=C/C(=O)OCC(=O)NCc2ccc(Cl)cc2)o1`, the protection from apoptosis is 0.631%.
As for `COc1cccc(/C=N/Nc2ncc(C(F)(F)F)cc2Cl)c1O`, the protection from apoptosis was 131% (active).
Turning to `Fc1cc(F)c2nc(Nc3nc4c(F)cccc4s3)sc2c1`, the protection from apoptosis is 103% (active).
`COc1cc(OC)cc(C(=O)N[C@H](C(=O)NNC(=O)c2ccc(Br)cc2)C(C)C)c1`: the protection from apoptosis was -4.34%.
On to `COc1ccc(-c2c(C#Cc3ccsc3)c3cc(-c4ccc(CN5CCOCC5)cc4)ccc3n2C)cc1`, for which the protection from apoptosis was -5.34%.
For the compound `CC(OC(=O)c1cc2ccccc2[nH]1)C(=O)N(C)c1ccccc1` (stereo not drawn), the protection from apoptosis is -1.05%.
For the compound `COc1ccc(C)cc1NC(=O)CSc1cccc[n+]1[O-]`, the protection from apoptosis is -1.83%.
Under `C[C@H]1COC(=O)[C@H](CC(=O)OC(C)(C)C)C/C=C\C[C@@H](CC(=O)N[C@H](CO)Cc2ccccc2)C(=O)N1` stands 0.417%; under `CCOC(=O)Cn1c(-c2cccnc2Cl)nc2ccccc21`, -2.69%; under `COC(=O)c1ccccc1NC(=S)NC(=O)c1ccccc1F`, 1.17%.
`O=C(COC(=O)COc1ccccc1F)Nc1cccc(S(=O)(=O)N2CCCCC2)c1`: the protection from apoptosis is -4.07%.
Consider `CN(C)C(=O)COC(=O)c1cccc(S(=O)(=O)N2CC3(C)CC2CC(C)(C)C3)c1` (stereo not drawn), for which the protection from apoptosis is -3.78%.
Under `COc1ccc(CNc2nc(NCc3ccc(OC)cc3)c3ncn(C4CCCC4)c3n2)cc1` stands -10.2%; under `CCOC(=O)C1CCN(CC(=O)Nc2ccc(OC)c(S(=O)(=O)N3CCCCC3)c2)CC1`, 0.731%.
Regarding `Cc1ccc(CNC(=O)COC(=O)C2CCC2)cc1`, the protection from apoptosis is -16.3%.
Under `C=CCC1(CC=C)CCCN1C(=O)c1cc(COc2ccc(-n3cncn3)cc2)on1` stands 104% (active).
`Cc1ccc(-n2[nH]c(C)c(/C=N/NC(=O)c3cccc([N+](=O)[O-])c3)c2=O)cc1C`: the protection from apoptosis is 106% (active).
As for `CCOC(=O)N1CCN(C(c2cccnc2)c2ccc3cccnc3c2O)CC1` (stereo not drawn), the figure is 35.8%; as for `Cc1cccc(-c2nc(Nc3ccc(O)cc3)c3ccccc3n2)c1`, -3.47%.
As for `COc1ccc(C(=O)COC(=O)C(O)c2ccccc2)c(OC)c1` (stereo not drawn), the figure is -0.354%.
`C/C(N)=C(/C#N)C(=O)COC(=O)c1cc(-c2ccc(C)cc2)nc2ccccc12`: the protection from apoptosis is 80.7% (active).
For the compound `Cc1cc(N2CCCC2)ccc1NC(=O)COc1ccc(Cl)cc1`, the protection from apoptosis was -16.4%.
As for `NS(=O)(=O)c1ccc(CNC(=S)NC(=O)c2ccco2)cc1`, the protection from apoptosis was 2.51%.
For the compound `Cc1ccc(NC(=O)OCc2cncs2)cc1`, the protection from apoptosis is -4.61%.
`Clc1ccc(CN2CCN(/N=C/c3cccnc3)CC2)cc1`: the protection from apoptosis is -0.218%.
On to `CSc1ncccc1C(=O)NCC(c1ccco1)N1CCCCC1` (stereo not drawn), for which the protection from apoptosis is -20.2%.
`Cc1nc2ccccc2cc1OCc1ccc(F)cc1`: the protection from apoptosis is 95.4% (active).
For `O=C(Nc1cc(S(=O)(=O)N2CCCCC2)ccc1Cl)C1COc2ccccc2O1` (stereo not drawn), the protection from apoptosis was 3.53%.
Under `CCc1sc(C(=O)N2CCN(CC(=O)Nc3cccc(F)c3)CC2)cc1C` stands -5.03%; under `COC(=O)[C@]1(Cc2ccccc2)N[C@H](CN(C)S(=O)(=O)c2ccc(OC(F)(F)F)cc2)[C@@H]2C(=O)N(Cc3ccccc3)C(=O)[C@@H]21`, 10.5%; under `Cc1ccc(C(=O)NCCNC(=O)c2cnccn2)cc1`, -7.48%.
Take `CCC(=O)NC(Nc1nc2ccc(C)cc2s1)(C(=O)OC)C(F)(F)F` (stereo not drawn): the protection from apoptosis was -2.12%.
Regarding `CCOc1cc(N2CCOCC2)c(OCC)cc1NC(=O)COc1cccc(Cl)c1`, the protection from apoptosis is 0.61%.
Take `CCOc1ccc(NS(=O)(=O)c2ccc(Cl)c(C(=O)N(C)Cc3cccnc3)c2)cc1`: the protection from apoptosis was 5.11%.
With `S=c1[nH]nc(NCCc2ccccc2)s1`, the protection from apoptosis was -4.61%.
Under `COc1ccc(C(=O)NCC2CCCCC2)cc1S(=O)(=O)N1CCCC1` stands -0.303%; under `NC(=O)c1c(Nc2nc3c(F)cccc3s2)sc2c1CCCC2`, -4.14%; under `CCN(CC)c1ccc(/C=N/NC(=O)c2cnccn2)c(O)c1`, 101% (active).
As to `O=C(c1cccc(Cl)c1)N1CCN(Cc2ccccc2)CC1`, the protection from apoptosis is -9.96%.
Take `Cc1cc(S(=O)(=O)NC2CCCCC2)ccc1OCC(=O)NCc1cccnc1`: the protection from apoptosis was 6.11%.
Turning to `O=C(CNC(=O)c1n[nH]c2ccccc12)Nc1cc(Cl)ccc1Cl`, the protection from apoptosis was -6.41%.
Regarding `CC(C)(C)OC(=O)C[C@H]1C/C=C\C[C@@H](CC(=O)N[C@H](CO)Cc2ccccc2)C(=O)NC[C@@H](c2ccccc2)OC1=O`, the protection from apoptosis is 6.61%.
Under `Cc1nc(Cl)cc(N/N=C/c2ccccc2)n1` stands 0.482%; under `COc1cc(NC(=O)c2ccccc2NS(=O)(=O)c2ccc(Cl)s2)cc(OC)c1`, 111% (active); under `O=C(Cn1cnc2c(OCc3ccccc3)ncnc21)NCc1nc2ccccc2[nH]1`, -9.45%.
Turning to `Cc1cc(Nc2ccccc2)n(C(=O)c2ccc(N)cc2)n1`, the protection from apoptosis was -16.4%.
`CCS(=O)(=O)c1ccc2oc(SCC(=O)N3c4ccccc4CC3C)nc2c1` (stereo not drawn): the protection from apoptosis was -3.73%.
In the case of `Cc1ccc(S(=O)(=O)N2CCN(C)CC2)cc1`, the protection from apoptosis was 4.63%.
Consider `COc1ccc(NC(=O)N(C)C[C@H]2Oc3ccc(NC(=O)C4CC4)cc3C(=O)N([C@H](C)CO)C[C@@H]2C)cc1`, for which the protection from apoptosis is -3.33%.
For `Nc1nonc1-n1nnc(C(=O)N/N=C/c2cc(Br)ccc2O)c1CSC1=NCCS1`, the protection from apoptosis is 86.6% (active).
As for `Cc1c(Cl)c([N+](=O)[O-])nn1Cc1ccc(C(=O)N/N=C\c2cc(Cl)ccc2O)o1`, the protection from apoptosis is 89.7% (active).
As for `Cc1c(C(=O)Nc2cccc(S(=O)(=O)N3CCOCC3)c2)oc2ccccc12`, the protection from apoptosis was -9.31%.
As for `COc1ccc(C(=O)NCC(=O)N/N=C/c2ccc([N+](=O)[O-])o2)cc1OC`, the figure is -11.1%; as for `COc1ccccc1/C=N/Nc1nc(C)c(C(C)=O)s1`, 1.33%; as for `CC(=O)N1c2ccc(S(=O)(=O)N3CCCC(C(=O)Nc4cccc(Cl)c4)C3)cc2CC1C` (stereo not drawn), 6.26%.
For the compound `O=C(Nc1nc2c(F)cc(F)cc2s1)C1COc2ccccc2O1` (stereo not drawn), the protection from apoptosis was 8.45%.
As for `O=C(COc1ccccc1F)NNC(=O)c1cc(Br)ccc1Cl`, the protection from apoptosis is 4.16%.
In the case of `Cc1cccc(NC(=O)Nc2nnc(-c3ccccc3)o2)c1`, the protection from apoptosis is -2.12%.
Consider `Cc1ccc(-c2c[n+](CC(=O)Nc3ccccc3)c3n2CCC3)cc1`, for which the protection from apoptosis is -4.97%.
Regarding `O=C(CC1SCCNC1=O)Nc1ccc(Cl)c(Cl)c1` (stereo not drawn), the protection from apoptosis was 0.331%.
`O=C(OCCN1C(=O)c2ccccc2C1=O)[C@@H]1CC(O)CN1S(=O)(=O)c1ccccc1[N+](=O)[O-]` (stereo partly drawn): the protection from apoptosis was 4.37%.
For `CCOC(=O)c1cc(NC(=O)c2cccnc2)ccn1`, the protection from apoptosis was -6.76%.
Consider `COc1ccc(CCNC(=O)/C(C#N)=C2\N=C(NC(=O)c3cccs3)c3ccccc32)cc1`, for which the protection from apoptosis is -2.09%.
In the case of `COc1ccccc1NC(=O)/C=C/C(=O)O`, the protection from apoptosis was -6.73%.
Turning to `O=S(=O)(c1ccc(SCc2ccc(Br)cc2)nc1)N1CCOCC1`, the protection from apoptosis is -8.12%.
Turning to `CCCc1nnc(SCC(=O)Nc2ccc(C(=O)OCC)cc2)o1`, the protection from apoptosis is 1.98%.
On to `CCc1ccc(-c2nn(-c3ccccc3)cc2CSC(=N)N)cc1`, for which the protection from apoptosis is 89.4% (active).
Consider `CCOC(=O)C1=C(CCc2ccccc2)NC(=O)NC1c1ccc2ccccc2c1` (stereo not drawn), for which the protection from apoptosis was 93.7% (active).
On to `O=C(Nc1ccccc1Cl)/C(Cl)=C(\Cl)S(=O)c1ccccc1` (stereo not drawn), for which the protection from apoptosis was 123% (active).
With `CN(Cc1ccc(CNC[C@H]2O[C@@H](n3cnc4c(N)ncnc43)[C@H](O)[C@@H]2O)o1)S(C)(=O)=O`, the protection from apoptosis is -10.1%.
For the compound `CCOC(=O)c1ccccc1C(=O)N1CCOCCOCCOCC1`, the protection from apoptosis is 0.0542%.
Under `Cc1ccc(-c2nn(-c3ccccc3)cc2/C=C/C(=O)Nc2cccc(S(N)(=O)=O)c2)cc1` stands 120% (active).
On to `COc1cc(OC)cc(-c2cc3ccc(F)cc3cn2)c1`, for which the protection from apoptosis was 3.7%.
